Percent Effect data for 39 compounds are collected here from ChEMBL document CHEMBL3988442, “University of Dundee, Small-Polar-MMV Screening Library” (2021).

SMILES strings stand for the structures. Measured potencies and affinities stand elsewhere.

Sequence of Protein translocase subunit SecA (Escherichia coli (strain K12)) (P10408 whole entry): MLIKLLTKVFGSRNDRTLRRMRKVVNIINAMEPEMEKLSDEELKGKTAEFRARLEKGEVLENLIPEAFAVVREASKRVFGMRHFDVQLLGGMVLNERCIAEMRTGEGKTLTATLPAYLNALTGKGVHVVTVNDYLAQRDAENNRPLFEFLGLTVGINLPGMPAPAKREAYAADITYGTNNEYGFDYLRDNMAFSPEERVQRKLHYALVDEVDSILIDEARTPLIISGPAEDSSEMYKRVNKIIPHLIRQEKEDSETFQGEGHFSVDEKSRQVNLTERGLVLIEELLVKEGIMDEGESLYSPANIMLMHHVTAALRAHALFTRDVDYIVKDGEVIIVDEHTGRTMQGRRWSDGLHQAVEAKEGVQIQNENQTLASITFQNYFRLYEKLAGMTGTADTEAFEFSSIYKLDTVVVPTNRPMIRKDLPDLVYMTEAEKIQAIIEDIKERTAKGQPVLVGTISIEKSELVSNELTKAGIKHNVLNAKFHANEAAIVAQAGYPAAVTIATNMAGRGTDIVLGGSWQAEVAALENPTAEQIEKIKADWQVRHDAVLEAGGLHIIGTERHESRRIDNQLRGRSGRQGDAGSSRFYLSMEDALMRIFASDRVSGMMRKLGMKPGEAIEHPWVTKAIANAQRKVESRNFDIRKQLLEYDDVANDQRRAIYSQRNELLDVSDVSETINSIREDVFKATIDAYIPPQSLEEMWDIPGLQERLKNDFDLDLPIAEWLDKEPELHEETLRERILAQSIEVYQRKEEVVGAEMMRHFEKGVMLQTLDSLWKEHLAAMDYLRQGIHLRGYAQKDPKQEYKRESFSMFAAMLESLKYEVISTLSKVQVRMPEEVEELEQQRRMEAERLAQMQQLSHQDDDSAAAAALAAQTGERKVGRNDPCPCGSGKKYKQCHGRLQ

One assay addresses Protein translocase subunit SecA (Escherichia coli (strain K12)) (UniProt P10408). Briefly: Assay to Identify E. coli SecA ATPase Inhibitors. It is filed as functional. Set-up: scale not given: direction of the effect not stated beside the values. The settings on record: 30 µM.
For the compound `CC(C)C(NC(=O)NCC1(CO)CC1)c1nnc2n1CCC2` (stereo not drawn), the Percent Effect was -7.18%.

On to `COc1ccccc1CN(C)c1nccc(-c2cn(C)nc2C)n1`, for which the Percent Effect was -1.09%. Regarding `COc1ccc(CNC(=O)Nc2cccnc2N2CCCC2)cc1O`, the Percent Effect is -2.46%. Same read-out and setting: in the case of `Cn1ncc2c1CN(Cc1cccnc1)CC2COCC1CC1` (stereo not drawn) it was -0.107%; in that of `COc1ccc(OC)c(CNCCc2cc(F)cc3c2OCOC3)c1`, -5.17%. Regarding `CS(=O)(=O)NCCCN1CCCC1c1ccccc1` (stereo not drawn), the Percent Effect was -4.36%.

Consider `CN1CCOC(CNCc2cccc(OCC(F)(F)F)c2)C1` (stereo not drawn), for which the Percent Effect was -3.56%.

Turning to `Cc1cnn(CCNCc2csc(-c3cccs3)n2)c1`, the Percent Effect was -2.47%. Take `CCn1cnnc1CNC(=O)NC(C)c1cccs1` (stereo not drawn): the Percent Effect is -1.87%. On the same count and under the same terms, next, `CC(C)Nc1nc(N2CCOCC2)nc2c1CN(CC(=O)N(C)C)CC2`: -9.2%; `O=C(NCCCO)C1CC(=O)N(c2n[nH]c3cccc(F)c23)C1` (stereo not drawn): 0.204%; `Cn1cc(CN2C[C@@H]3COC[C@@H](C(=O)N4CCCCO4)[C@@H]3C2)cn1`: -2.29%. In the case of `O=C1CC(c2ccccc2)c2snc(C(=O)O)c2N1` (stereo not drawn), the Percent Effect was -3.07%.

For the compound `CCc1nc(C(=O)N2CCCC2)nn1-c1ccccc1Cl`, the Percent Effect was -7.61%.

Consider `Cc1ccc(Nc2nccc(C3CN(CC(N)=O)C3)n2)nc1`, for which the Percent Effect is -6.39%.

Consider `O=C(NCCCn1cccn1)N1CCCC1c1ccncc1` (stereo not drawn), for which the Percent Effect was -5.24%. For `CCC1CN(CC(=O)Nc2sccc2C#N)CCO1` (stereo not drawn), the Percent Effect is -4.43%. On the same count and under the same terms, in the case of `CCc1n[nH]c(C2CN(C(=O)c3cnc[nH]3)CCO2)n1` (stereo not drawn) it was -4.08%; in that of `O=C(NCC1CCCO1)c1c(-n2cnnn2)sc2c1CCC2` (stereo not drawn), -5.27%.

The next assay has as its target T1, Ubiquitin-activating enzyme e1, putative (Leishmania donovani (strain BPK282A1)) (UniProt E9BSI1).
T1 sequence (whole entry): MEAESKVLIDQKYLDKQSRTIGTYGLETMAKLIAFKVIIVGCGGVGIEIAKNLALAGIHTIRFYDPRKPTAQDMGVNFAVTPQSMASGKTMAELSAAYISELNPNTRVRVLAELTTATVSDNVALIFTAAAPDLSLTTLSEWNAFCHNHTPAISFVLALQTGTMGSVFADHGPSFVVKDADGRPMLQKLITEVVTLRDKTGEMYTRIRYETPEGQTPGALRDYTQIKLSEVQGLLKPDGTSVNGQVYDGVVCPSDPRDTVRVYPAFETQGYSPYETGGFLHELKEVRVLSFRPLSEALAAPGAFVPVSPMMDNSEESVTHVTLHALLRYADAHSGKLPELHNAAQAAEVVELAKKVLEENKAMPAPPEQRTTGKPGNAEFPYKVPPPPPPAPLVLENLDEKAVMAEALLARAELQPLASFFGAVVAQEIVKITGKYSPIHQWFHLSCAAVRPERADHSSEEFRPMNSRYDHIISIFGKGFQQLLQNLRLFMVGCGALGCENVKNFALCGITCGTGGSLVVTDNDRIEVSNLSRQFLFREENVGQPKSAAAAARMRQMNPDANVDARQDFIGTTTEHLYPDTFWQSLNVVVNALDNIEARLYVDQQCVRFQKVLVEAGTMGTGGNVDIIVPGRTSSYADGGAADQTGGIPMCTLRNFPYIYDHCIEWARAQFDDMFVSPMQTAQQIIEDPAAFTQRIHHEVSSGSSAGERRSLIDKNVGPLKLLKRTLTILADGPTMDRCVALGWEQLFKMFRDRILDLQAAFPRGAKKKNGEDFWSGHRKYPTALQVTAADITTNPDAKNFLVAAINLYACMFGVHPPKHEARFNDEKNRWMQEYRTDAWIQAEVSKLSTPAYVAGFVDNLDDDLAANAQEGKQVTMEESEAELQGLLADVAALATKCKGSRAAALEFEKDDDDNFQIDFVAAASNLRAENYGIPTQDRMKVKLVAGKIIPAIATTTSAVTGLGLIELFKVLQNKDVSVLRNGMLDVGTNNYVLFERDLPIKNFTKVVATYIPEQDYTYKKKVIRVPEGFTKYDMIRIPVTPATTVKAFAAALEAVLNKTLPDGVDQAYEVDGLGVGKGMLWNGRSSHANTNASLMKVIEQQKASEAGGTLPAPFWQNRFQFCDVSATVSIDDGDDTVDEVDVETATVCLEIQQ
Put plainly: Leishmania donovani Ubiquitin Activating Enzyme (LdE1). It is filed as functional. Details: scale not given: direction of the effect not stated beside the values. The settings on record: 30 µM.
`CCn1nc(C)c(CNC(=O)c2cn(CC3CCCO3)nn2)c1C` (stereo not drawn): the Percent Effect worked out at 0%. In the case of `CN1CCCc2cc(CNC(=O)c3ccc(NC4CC4)nc3)ccc21`, the Percent Effect was found to be 6.33%. On to `Cc1ccc(CNC2CCCc3c2cnn3C)s1` (stereo not drawn), for which the Percent Effect worked out at 13%. The same measure, in the same setting: in the case of `Cc1nc(CN2CCN(CC(=O)Nc3c(C)cccc3C)CC2)no1` it was 10.4%; in that of `CC(=O)N1CCC(C(=O)c2cc(C)cnc2N)CC1`, 10.7%; in that of `CC(=O)N1C[C@H](NC(=O)c2cscn2)[C@@H]2OCCC[C@@H]21`, 10.8%. Take `NC(=O)COc1ccc(CNCc2ccc(F)cc2F)cc1`: the Percent Effect worked out at 6.94%. Same read-out and setting: in the case of `CCCNC(=O)CN1CCN(Cc2csc(C(C)(C)C)n2)CC1` it was 2.53%; in that of `CCN1CC2(CCNCC2)COc2ccccc2S1(=O)=O`, 6.67%. For the compound `Cc1ccccc1CSc1nc(N)cc(N2CC[C@@H](O)C2)n1`, the Percent Effect worked out at 16.2%. Consider `O=C1CC2(CCN(CCO)CC2)CN1Cc1cc(F)cc(F)c1`, for which the Percent Effect stood at 6.94%.

For `O=C(c1csc(-c2cccs2)n1)N1CCCC1Cn1cccn1` (stereo not drawn), the Percent Effect is 10.5%.

Consider `CS(=O)(=O)N1CCC(Oc2ccc(C(=O)N3CCSCC3)cc2Cl)CC1`, for which the Percent Effect worked out at 9.72%. In the case of `CCc1nnc2n1CCN(Cc1csc(-c3cnn(C)c3)n1)C2`, the Percent Effect was 12.5%. Regarding `CN(C)C(=O)CNC(=O)c1ccc(Cl)cc1F`, the Percent Effect came to 21.1%. Regarding `Fc1ccc(-c2cnc(CN3CCCC3Cn3cccn3)o2)cc1` (stereo not drawn), the Percent Effect was found to be 7.59%. Take `Cc1cccnc1NCCNC(=O)[C@H]1CNC[C@@H](C(=O)N2CCCC2)C1`: the Percent Effect was 2.74%.

Turning to `Cc1cnc(NC(=O)c2ccc(-n3ncc(C#N)c3N)cc2)s1`, the Percent Effect was 7.59%.

`NCc1cnn(-c2ccccc2C(=O)NCCCn2ccnc2)c1`: the Percent Effect was 6.76%.

In the case of `CN(Cc1cnn(C)c1)C(=O)NC1CCN(Cc2ccccn2)CC1`, the Percent Effect is 15.6%. Turning to `CC(C)C(NC(=O)NCC1(CO)CC1)c1nnc2n1CCC2` (stereo not drawn), the Percent Effect is 13.5%.

On to `COc1ccccc1CN(C)c1nccc(-c2cn(C)nc2C)n1`, for which the Percent Effect was found to be 5.33%. As to `COc1ccc(CNC(=O)Nc2cccnc2N2CCCC2)cc1O`, the Percent Effect is 16.2%. As to `Cn1ncc2c1CN(Cc1cccnc1)CC2COCC1CC1` (stereo not drawn), the Percent Effect was determined as 2.74%. For the compound `COc1ccc(OC)c(CNCCc2cc(F)cc3c2OCOC3)c1`, the Percent Effect was -6.94%. For `CS(=O)(=O)NCCCN1CCCC1c1ccccc1` (stereo not drawn), the Percent Effect stood at 5.06%.

Consider `CN1CCOC(CNCc2cccc(OCC(F)(F)F)c2)C1` (stereo not drawn), for which the Percent Effect was found to be 5.06%.

For the compound `Cc1cnn(CCNCc2csc(-c3cccs3)n2)c1`, the Percent Effect is -2.63%. Turning to `CCn1cnnc1CNC(=O)NC(C)c1cccs1` (stereo not drawn), the Percent Effect was determined as 23.4%. In the case of `CC(C)Nc1nc(N2CCOCC2)nc2c1CN(CC(=O)N(C)C)CC2`, the Percent Effect turned out to be 0%. With `O=C(NCCCO)C1CC(=O)N(c2n[nH]c3cccc(F)c23)C1` (stereo not drawn), the Percent Effect was 17.3%. `Cn1cc(CN2C[C@@H]3COC[C@@H](C(=O)N4CCCCO4)[C@@H]3C2)cn1`: the Percent Effect is 2.67%. `O=C1CC(c2ccccc2)c2snc(C(=O)O)c2N1` (stereo not drawn): the Percent Effect was found to be 6.67%. Turning to `CCc1nc(C(=O)N2CCCC2)nn1-c1ccccc1Cl`, the Percent Effect was determined as 10.5%. For `Cc1ccc(Nc2nccc(C3CN(CC(N)=O)C3)n2)nc1`, the Percent Effect was 20.3%.

Consider `O=C(NCCCn1cccn1)N1CCCC1c1ccncc1` (stereo not drawn), for which the Percent Effect worked out at 2.67%. As to `CCC1CN(CC(=O)Nc2sccc2C#N)CCO1` (stereo not drawn), the Percent Effect is -13.2%. As for `CCc1n[nH]c(C2CN(C(=O)c3cnc[nH]3)CCO2)n1` (stereo not drawn), the Percent Effect was determined as 7.79%. Turning to `O=C(NCC1CCCO1)c1c(-n2cnnn2)sc2c1CCC2` (stereo not drawn), the Percent Effect was 5.26%.
